Drawing on PMC11006913, this text covers binding signal for 26 sequences.

Targets include HOXC10 (Homo sapiens, UniProt Q9NYD6 254-340, K271E); HOXC9 (Homo sapiens, UniProt P31274 178-260, R222W); PITX2 (Homo sapiens, UniProt Q99697 72-157).
Holding throughout (assay): PBM; 200 nM protein, PBS
Settings in all cases: dsDNA, one strand shown

The target in experiment [1] is SHOX (Homo sapiens, UniProt O15266 103-189).
Experiment [2] concerns the target MSX2 (Homo sapiens, UniProt P35548 130-214, R199I).
Experiment [3] has as its target SHOX (Homo sapiens, UniProt O15266 103-189, R173C).
Experiment [4] concerns the target MSX2 (Homo sapiens, UniProt P35548 130-214).
For experiment [5], the target named is MSX2 (Homo sapiens, UniProt P35548 130-214, F161Y).
Experiment [6] has as its target PRRX1 (Homo sapiens, UniProt P54821 80-166, F113S).
Experiment [7] deals with PRRX1 (Homo sapiens, UniProt P54821 80-166).
In experiment [8] the target is HOXD13 (Homo sapiens, UniProt P35453 263-343, T313R).
Experiment [9] addresses HOXD13 (Homo sapiens, UniProt P35453 263-343).
Experiment [10] deals with HOXD13 (Homo sapiens, UniProt P35453 263-343, T313A).
For experiment [11], the target named is ALX3 (Homo sapiens, UniProt O95076 139-225, N203Q).
Experiment [12] has as its target ALX3 (Homo sapiens, UniProt O95076 139-225, N203S).
For experiment [13], the target named is ALX3 (Homo sapiens, UniProt O95076 139-225).
Experiment [14] deals with ALX3 (Homo sapiens, UniProt O95076 139-225, L168Q).
Experiment [15] concerns the target ALX3 (Homo sapiens, UniProt O95076 139-225, L168V).
Experiment [16] addresses ALX1 (Homo sapiens, UniProt Q15699 118-204, L144V).
Experiment [17] addresses ALX1 (Homo sapiens, UniProt Q15699 118-204, L144R).
Experiment [18] has as its target VAX1 (Homo sapiens, UniProt Q5SQQ9 86-172).
The target of experiment [19] is VAX1 (Homo sapiens, UniProt Q5SQQ9 86-172, T142I).
For experiment [20], the target named is ALX1 (Homo sapiens, UniProt Q15699 118-204).
The target in experiment [21] is VAX1 (Homo sapiens, UniProt Q5SQQ9 86-172, K157R).
Sequence of VAX1 (Homo sapiens, UniProt Q5SQQ9 86-172, K157R) (Q5SQQ9 86-172 K157R): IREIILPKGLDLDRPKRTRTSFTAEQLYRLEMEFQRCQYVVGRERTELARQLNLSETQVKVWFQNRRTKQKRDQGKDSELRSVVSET

Sequence of SHOX (Homo sapiens, UniProt O15266 103-189, R173C) (O15266 103-189 R173C): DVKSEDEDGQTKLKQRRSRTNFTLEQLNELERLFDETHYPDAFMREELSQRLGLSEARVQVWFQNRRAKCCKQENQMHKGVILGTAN
Sequence of HOXD13 (Homo sapiens, UniProt P35453 263-343, T313R) (P35453 263-343 T313R): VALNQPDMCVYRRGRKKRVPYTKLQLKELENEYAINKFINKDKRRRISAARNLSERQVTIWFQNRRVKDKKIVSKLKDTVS
Sequence of ALX3 (Homo sapiens, UniProt O95076 139-225, N203S) (O95076 139-225 N203S): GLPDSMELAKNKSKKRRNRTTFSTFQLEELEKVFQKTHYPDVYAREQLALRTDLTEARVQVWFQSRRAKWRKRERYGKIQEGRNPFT
Sequence of SHOX (Homo sapiens, UniProt O15266 103-189) (O15266 103-189): as the sequence (O15266 103-189 R173C) above, with C71R counted along it
Sequence of ALX3 (Homo sapiens, UniProt O95076 139-225, N203Q) (O95076 139-225 N203Q): as the sequence (O95076 139-225 N203S) above, with S65Q counted along it
Sequence of HOXD13 (Homo sapiens, UniProt P35453 263-343, T313A) (P35453 263-343 T313A): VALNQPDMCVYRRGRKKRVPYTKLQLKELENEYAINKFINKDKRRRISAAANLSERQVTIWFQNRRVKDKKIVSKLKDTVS
Sequence of ALX3 (Homo sapiens, UniProt O95076 139-225, L168Q) (O95076 139-225 L168Q): as the sequence (O95076 139-225 N203S) above, with L30Q, S65N counted along it
Sequence of ALX3 (Homo sapiens, UniProt O95076 139-225, L168V) (O95076 139-225 L168V): as the sequence (O95076 139-225 N203S) above, with L30V, S65N counted along it
Sequence of ALX3 (Homo sapiens, UniProt O95076 139-225) (O95076 139-225): as the sequence (O95076 139-225 N203S) above, with S65N counted along it
Sequence of HOXD13 (Homo sapiens, UniProt P35453 263-343) (P35453 263-343): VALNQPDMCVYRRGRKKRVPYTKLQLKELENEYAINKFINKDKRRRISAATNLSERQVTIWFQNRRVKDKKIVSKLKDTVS
Sequence of VAX1 (Homo sapiens, UniProt Q5SQQ9 86-172, T142I) (Q5SQQ9 86-172 T142I): as the sequence (Q5SQQ9 86-172 K157R) above, with T57I, R72K counted along it
Sequence of MSX2 (Homo sapiens, UniProt P35548 130-214, R199I) (P35548 130-214 R199I): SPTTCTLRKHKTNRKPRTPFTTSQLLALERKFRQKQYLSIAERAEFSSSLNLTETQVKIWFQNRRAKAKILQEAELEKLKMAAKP
Sequence of HOXC9 (P31274 178-260 R222W): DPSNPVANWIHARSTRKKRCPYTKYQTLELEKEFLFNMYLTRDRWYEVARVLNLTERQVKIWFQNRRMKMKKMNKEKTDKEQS
Sequence of ALX1 (Homo sapiens, UniProt Q15699 118-204, L144V) (Q15699 118-204 L144V): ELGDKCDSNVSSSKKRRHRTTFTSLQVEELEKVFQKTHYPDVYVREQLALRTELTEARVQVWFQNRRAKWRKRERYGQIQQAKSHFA
Sequence of PRRX1 (Homo sapiens, UniProt P54821 80-166) (P54821 80-166): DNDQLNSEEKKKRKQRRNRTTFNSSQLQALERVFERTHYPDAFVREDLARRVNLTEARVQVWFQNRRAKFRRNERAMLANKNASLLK
Sequence of ALX1 (Homo sapiens, UniProt Q15699 118-204) (Q15699 118-204): as the sequence (Q15699 118-204 L144V) above, with V27L counted along it
Sequence of MSX2 (Homo sapiens, UniProt P35548 130-214) (P35548 130-214): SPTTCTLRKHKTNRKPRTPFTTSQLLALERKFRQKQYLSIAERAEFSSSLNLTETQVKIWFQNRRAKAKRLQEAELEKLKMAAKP
Sequence of MSX2 (Homo sapiens, UniProt P35548 130-214, F161Y) (P35548 130-214 F161Y): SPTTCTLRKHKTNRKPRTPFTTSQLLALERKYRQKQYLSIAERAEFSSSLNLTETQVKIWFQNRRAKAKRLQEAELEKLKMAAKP
Sequence of VAX1 (Homo sapiens, UniProt Q5SQQ9 86-172) (Q5SQQ9 86-172): as the sequence (Q5SQQ9 86-172 K157R) above, with R72K counted along it
Sequence of HOXC10 (Q9NYD6 254-340 K271E): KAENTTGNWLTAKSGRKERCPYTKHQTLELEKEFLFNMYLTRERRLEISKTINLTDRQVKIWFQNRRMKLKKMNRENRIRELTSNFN
Sequence of PRRX1 (Homo sapiens, UniProt P54821 80-166, F113S) (P54821 80-166 F113S): as the sequence (P54821 80-166) above, with F34S counted along it
Sequence of ALX1 (Homo sapiens, UniProt Q15699 118-204, L144R) (Q15699 118-204 L144R): as the sequence (Q15699 118-204 L144V) above, with V27R counted along it

For GCCTTGCC, the binding signal in the experiment with SHOX [1] is 7.17 upbm affinity estimate (log intensity, higher = more binding, comparable within an allelic series); with MSX2 [2], 9.62 upbm affinity estimate (log intensity, higher = more binding, comparable within an allelic series); with SHOX [3], 7.18 upbm affinity estimate (log intensity, higher = more binding, comparable within an allelic series); with MSX2 [4], 9.57 upbm affinity estimate (log intensity, higher = more binding, comparable within an allelic series); in the experiment with MSX2 [5], 9.57 upbm affinity estimate (log intensity, higher = more binding, comparable within an allelic series).
GGAGGGAA: the binding signal with SHOX [1] is 7.13 upbm affinity estimate (log intensity, higher = more binding, comparable within an allelic series); with PRRX1 [6], 9.41 upbm affinity estimate (log intensity, higher = more binding, comparable within an allelic series); with SHOX [3] it was 7.16 upbm affinity estimate (log intensity, higher = more binding, comparable within an allelic series); in the experiment with PRRX1 [7] it was 9.45 upbm affinity estimate (log intensity, higher = more binding, comparable within an allelic series).
With AGTTTATG, the binding signal is 8.25 upbm affinity estimate (log intensity, higher = more binding, comparable within an allelic series) with SHOX [1]; 10.7 upbm affinity estimate (log intensity, higher = more binding, comparable within an allelic series) in the experiment with HOXD13 [8]; 11.9 upbm affinity estimate (log intensity, higher = more binding, comparable within an allelic series) with HOXD13 [9]; 11.1 upbm affinity estimate (log intensity, higher = more binding, comparable within an allelic series) in the experiment with HOXC10; 11.5 upbm affinity estimate (log intensity, higher = more binding, comparable within an allelic series) with HOXD13 [10].
For the sequence CCCTCCTC, the binding signal with SHOX [1] is 7.26 upbm affinity estimate (log intensity, higher = more binding, comparable within an allelic series); in the experiment with SHOX [3], 7.13 upbm affinity estimate (log intensity, higher = more binding, comparable within an allelic series).
Take GCGTTAAA: the binding signal in the experiment with SHOX [1] was 8.14 upbm affinity estimate (log intensity, higher = more binding, comparable within an allelic series); with SHOX [3], 7.56 upbm affinity estimate (log intensity, higher = more binding, comparable within an allelic series).
Regarding CCCGGGGC, the binding signal was 7.23 upbm affinity estimate (log intensity, higher = more binding, comparable within an allelic series) in the experiment with SHOX [1] and 7.07 upbm affinity estimate (log intensity, higher = more binding, comparable within an allelic series) with SHOX [3].
For the sequence CCCACTCG, the binding signal with SHOX [1] was 7.04 upbm affinity estimate (log intensity, higher = more binding, comparable within an allelic series); in the experiment with SHOX [3] it was 7.12 upbm affinity estimate (log intensity, higher = more binding, comparable within an allelic series).
For the sequence ATATTAAA, the binding signal with SHOX [1] is 9.92 upbm affinity estimate (log intensity, higher = more binding, comparable within an allelic series); with ALX3 [11], 8.59 upbm affinity estimate (log intensity, higher = more binding, comparable within an allelic series); in the experiment with HOXD13 [8], 10.7 upbm affinity estimate (log intensity, higher = more binding, comparable within an allelic series); in the experiment with HOXC9, 11.1 upbm affinity estimate (log intensity, higher = more binding, comparable within an allelic series); with ALX3 [12] it was 8.68 upbm affinity estimate (log intensity, higher = more binding, comparable within an allelic series).
For the sequence AATTAGGC, the binding signal in the experiment with SHOX [1] was 11.6 upbm affinity estimate (log intensity, higher = more binding, comparable within an allelic series); with SHOX [3], 9.07 upbm affinity estimate (log intensity, higher = more binding, comparable within an allelic series).
As for CCTGAGAG, the binding signal with SHOX [1] is 7.19 upbm affinity estimate (log intensity, higher = more binding, comparable within an allelic series); with SHOX [3], 7.25 upbm affinity estimate (log intensity, higher = more binding, comparable within an allelic series).
As for GGCCAGAC, the binding signal was 7.3 upbm affinity estimate (log intensity, higher = more binding, comparable within an allelic series) with SHOX [1] and 7.26 upbm affinity estimate (log intensity, higher = more binding, comparable within an allelic series) with SHOX [3].
Consider CCCCGAAC, for which the binding signal was 7.23 upbm affinity estimate (log intensity, higher = more binding, comparable within an allelic series) in the experiment with SHOX [1] and 7.26 upbm affinity estimate (log intensity, higher = more binding, comparable within an allelic series) with SHOX [3].
CCTGGGGC: the binding signal was 7.08 upbm affinity estimate (log intensity, higher = more binding, comparable within an allelic series) with SHOX [1]; 7.67 upbm affinity estimate (log intensity, higher = more binding, comparable within an allelic series) with ALX3 [11]; 7.09 upbm affinity estimate (log intensity, higher = more binding, comparable within an allelic series) with SHOX [3]; 7.69 upbm affinity estimate (log intensity, higher = more binding, comparable within an allelic series) with ALX3 [13]; 7.69 upbm affinity estimate (log intensity, higher = more binding, comparable within an allelic series) in the experiment with ALX3 [14]; 7.65 upbm affinity estimate (log intensity, higher = more binding, comparable within an allelic series) with ALX3 [15]. In the experiment with ALX3 [12], the binding signal was 7.61 upbm affinity estimate (log intensity, higher = more binding, comparable within an allelic series).
For the sequence AGCTGTCC, the binding signal is 7.1 upbm affinity estimate (log intensity, higher = more binding, comparable within an allelic series) with SHOX [1] and 7.23 upbm affinity estimate (log intensity, higher = more binding, comparable within an allelic series) with SHOX [3].
Regarding AGGGCAGC, the binding signal with SHOX [1] is 6.98 upbm affinity estimate (log intensity, higher = more binding, comparable within an allelic series); with HOXD13 [8], 9.54 upbm affinity estimate (log intensity, higher = more binding, comparable within an allelic series); with SHOX [3], 7.18 upbm affinity estimate (log intensity, higher = more binding, comparable within an allelic series); with HOXD13 [9], 9.49 upbm affinity estimate (log intensity, higher = more binding, comparable within an allelic series); with HOXD13 [10], 9.66 upbm affinity estimate (log intensity, higher = more binding, comparable within an allelic series).
In the case of GGCTGGCA, the binding signal was 7.2 upbm affinity estimate (log intensity, higher = more binding, comparable within an allelic series) with SHOX [1] and 7.13 upbm affinity estimate (log intensity, higher = more binding, comparable within an allelic series) with SHOX [3].
For the sequence GCCGGGGA, the binding signal with SHOX [1] is 7.02 upbm affinity estimate (log intensity, higher = more binding, comparable within an allelic series); in the experiment with SHOX [3], 7.11 upbm affinity estimate (log intensity, higher = more binding, comparable within an allelic series).
Take AGGGTCGG: the binding signal is 7.15 upbm affinity estimate (log intensity, higher = more binding, comparable within an allelic series) with SHOX [1] and 7.14 upbm affinity estimate (log intensity, higher = more binding, comparable within an allelic series) in the experiment with SHOX [3].
For the sequence CTCCGAAC, the binding signal in the experiment with SHOX [1] is 7.18 upbm affinity estimate (log intensity, higher = more binding, comparable within an allelic series); with SHOX [3], 7.23 upbm affinity estimate (log intensity, higher = more binding, comparable within an allelic series).
On to CCAAACGG, for which the binding signal in the experiment with SHOX [1] is 7.11 upbm affinity estimate (log intensity, higher = more binding, comparable within an allelic series); in the experiment with SHOX [3], 7.21 upbm affinity estimate (log intensity, higher = more binding, comparable within an allelic series).
Turning to CCGAAGCG, the binding signal with SHOX [1] is 7.16 upbm affinity estimate (log intensity, higher = more binding, comparable within an allelic series); with SHOX [3], 7.24 upbm affinity estimate (log intensity, higher = more binding, comparable within an allelic series).
On to CTCCGCCA, for which the binding signal in the experiment with SHOX [1] is 7.21 upbm affinity estimate (log intensity, higher = more binding, comparable within an allelic series); in the experiment with SHOX [3], 7.21 upbm affinity estimate (log intensity, higher = more binding, comparable within an allelic series).
As for CCGGGACG, the binding signal is 7.24 upbm affinity estimate (log intensity, higher = more binding, comparable within an allelic series) with SHOX [1] and 7.27 upbm affinity estimate (log intensity, higher = more binding, comparable within an allelic series) with SHOX [3].
Regarding AAGGCTCC, the binding signal was 7.08 upbm affinity estimate (log intensity, higher = more binding, comparable within an allelic series) in the experiment with SHOX [1] and 7.1 upbm affinity estimate (log intensity, higher = more binding, comparable within an allelic series) in the experiment with SHOX [3].
In the case of CAGCCGCG, the binding signal with SHOX [1] was 7.08 upbm affinity estimate (log intensity, higher = more binding, comparable within an allelic series); with ALX1 [16], 6.48 upbm affinity estimate (log intensity, higher = more binding, comparable within an allelic series); with ALX3 [11] it was 7.74 upbm affinity estimate (log intensity, higher = more binding, comparable within an allelic series); with SHOX [3], 7.07 upbm affinity estimate (log intensity, higher = more binding, comparable within an allelic series); in the experiment with ALX1 [17], 6.44 upbm affinity estimate (log intensity, higher = more binding, comparable within an allelic series); with ALX3 [13], 7.7 upbm affinity estimate (log intensity, higher = more binding, comparable within an allelic series). The binding signal with VAX1 [18] was 7 upbm affinity estimate (log intensity, higher = more binding, comparable within an allelic series); in the experiment with ALX3 [14], 7.68 upbm affinity estimate (log intensity, higher = more binding, comparable within an allelic series); with ALX3 [15], 7.67 upbm affinity estimate (log intensity, higher = more binding, comparable within an allelic series); with VAX1 [19], 7.24 upbm affinity estimate (log intensity, higher = more binding, comparable within an allelic series); with ALX1 [20] it was 6.47 upbm affinity estimate (log intensity, higher = more binding, comparable within an allelic series); with ALX3 [12], 7.74 upbm affinity estimate (log intensity, higher = more binding, comparable within an allelic series). In addition, the binding signal with VAX1 [21] was 7.13 upbm affinity estimate (log intensity, higher = more binding, comparable within an allelic series).
For the sequence TATTAGGA, the binding signal is 10.1 upbm affinity estimate (log intensity, higher = more binding, comparable within an allelic series) in the experiment with SHOX [1] and 9.87 upbm affinity estimate (log intensity, higher = more binding, comparable within an allelic series) in the experiment with PITX2.
